These results are taken from PubChem BioAssay.

Test [1] can be described thus: growth inhibition of DIPG glioma cells, dose response, cell-based, SU-DIPG-XVII, MIPE5.0, CellTiter-Glo, qHTS (AID 1347060; cut-off not given, nearly all actives have AC50 up to about 26 µM;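 for AC50: cells exposed to compound for 48 hours before viability readout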). Particulars: SU-DIPG-XVII viability, CellTiter-Glo ATP luminescence.
Test [2] can be described thus: growth inhibition of DIPG glioma cells, dose response, cell-based, SU-DIPG-XIII, MIPE4.0, CellTiter-Glo, qHTS (AID 1347061; cut-off not given, nearly all actives have AC50 up to about 37 µM;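 note: cells exposed to compound for 48 hours before readout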). Particulars: SU-DIPG-XIII viability, CellTiter-Glo ATP luminescence. A general note: ATP-based viability assays read luminescence as a measure of living cells.
Test [3] is described as follows: growth inhibition of DIPG glioma cells, dose response, cell-based, JHH-DIPG-1, MIPE4.0, CellTiter-Glo, qHTS (AID 1347062; cut-off not given, nearly all actives have AC50 up to about 27 µM;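 for AC50: cells exposed to compound for two days before readout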). The settings on record: JHH-DIPG-1 viability, CellTiter-Glo ATP luminescence.
Test [4] can be described thus: growth inhibition of DIPG glioma cells, dose response, cell-based, SU-DIPG-IV, MIPE4.0, CellTiter-Glo, qHTS (AID 1347063; cut-off not given, nearly all actives have AC50 up to about 30 µM;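 note: compound exposure lasted 48 hours before the viability readout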). Particulars: SU-DIPG-IV viability, CellTiter-Glo ATP luminescence.
Test [5] is described as follows: viability loss in pontine glioma line – cell-based, SU-DIPG-XXV, MIPE5.0, CellTiter-Glo, qHTS, dose response (AID 1347065; cut-off not given, nearly all actives have AC50 up to about 26 µM;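 note: cells exposed to compound for 48 hours before ATP readout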). The settings on record: CellTiter-Glo ATP luminescence.
Test [6] can be described thus: SU-DIPG-VI glioma cell viability, MIPE4.0 library, CellTiter-Glo luminescence, qHTS (AID 1347066; cut-off not given, nearly all actives have AC50 up to about 30 µM;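 note: cells exposed to compound for 48 hours before readout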). Particulars: CellTiter-Glo ATP luminescence.
Test [7] is described as follows: JHH-DIPG-1 glioma cell viability, MIPE5.0 library, CellTiter-Glo luminescence, qHTS (AID 1347067; cut-off not given, nearly all actives have AC50 up to about 26 µM;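 note: cells exposed to compound for 48 hours before readout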). Particulars: JHH-DIPG-1 glioma viability, CellTiter-Glo ATP luminescence.
A short description of test [8]: SU-DIPG-XXV glioma cell viability, MIPE5.0 library, qHTS (AID 1347068; cut-off not given, nearly all actives have IC50 up to about 30 µM).
Test [9] is described as follows: sensitizers of A549 cells to miR-34 induction, primary screen, imaging, A549 dox-inducible miR-34, nuclei and caspase counts (AID 1347080;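 active = compounds whose cell count with miR-34 switched on is under 0.7 times the count with it off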). The settings on record: A549 miR-34 inducible, Hoechst nuclei count, 48 h.
The nature of test [10]: modifiers of HSF1 nuclear foci, imaging, Selleck Cancer Library (AID 1347162; in the data active = plate-normalised HSF1 focus index below about 0.46). The settings on record: human cells, at 10 µM; SSMD: measured here: HSF1 foci SSMD mean; cell count: measured here: cell number; plate-normalised HSF1 focus index: stronger effect = lower value.
A short description of test [11]: ovarian cancer cell viability with rucaparib, profiling panel, oncology-focused library, rucaparib conditional (AID 1508598). Particulars: patient-derived ovarian cancer cells, CellTiter-Glo viability, 144 h, stronger effect = lower value.
A short description of test [12]: survival rescue of mitochondrial mutant cells in low glucose, primary screen, MELAS cybrids, Rieske KO mouse fibroblasts, CellTiter-Glo (AID 1508586;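 active = mean z-score across replicates of 1.96 or higher in either the MELAS or the Rieske mutant cell line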;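 note: z relative to plate mean and SD of compound and empty wells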).
Setting [13] is: stronger effect = lower value, cell number ratio, induced over uninduced.
Where [14] appears, read: measured here: relative caspase fold change +Dox/-Dox.
Setting [15] is: measured here: total cells with miR-34 induction, stronger effect = lower value.
[16] abbreviates: measured here: total cells without miR-34 induction.

Results filed as inconclusive are left out. Calls of active or inactive are those of the source.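 Rule for the calls, unless noted: active = normalized viability below 100% at a tested concentration; inactive = the rest.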

With `CC(=O)N[C@H]1[C@H](O[C@@H]2c3ccc(c(Cl)c3)Oc3cc4cc(c3O[C@@H]3O[C@H](CO)[C@@H](O)[C@H](O)[C@H]3NC(=O)CCCCCCCC(C)C)Oc3ccc(cc3Cl)C[C@H]3NC(=O)[C@H](N)c5ccc(O)c(c5)Oc5cc(O)cc(c5)[C@H](NC3=O)C(=O)N[C@H]4C(=O)N[C@H]3C(=O)N[C@@H]2C(=O)N[C@@H](C(=O)O)c2cc(O)cc(O[C@H]4O[C@H](CO)[C@@H](O)[C@H](O)[C@@H]4O)c2-c2cc3ccc2O)O[C@H](CO)[C@@H](O)[C@@H]1O`, the outcome in test [1], in [2], in test [3], in test [4], in [5] and in test [6] was inactive. Also, the call in [7] and in [8] was inactive.
`NC[C@H]1O[C@H](O[C@@H]2[C@H](O)[C@@H](O[C@H]3O[C@H](CO)[C@@H](O)[C@H](N)[C@H]3O)[C@H](N)C[C@@H]2N)[C@H](O)[C@@H](O)[C@@H]1O`: the outcome in [1], in test [2], in test [3], in [4], in test [5] and in [6] was inactive. The molecule was classed as inactive in [7] and in test [8].
On to `CC(C)[C@H](C(=O)Nc1ccc(C(=O)NO)cc1)c1ccccc1`, for which the AC50 (usually the concentration at which the activity in the assay is half-maximal) is 1.86 µM (active) in test [1]; 3.72 µM (active) in test [2]; 1.87 µM (active) in test [3]; 2.35 µM (active) in test [4]; 1.32 µM (active) in test [5]; 0.833 µM (active) in [6]. The fold change in test [9] (setting [13]) was 0.834 (inactive); in [9] (setting [14]) it was 1.7. Besides, the cell count in test [9] (setting [15]) stood at 1610; in test [9] (setting [16]), 1930; in test [10] it was 7300. In test [10], the SSMD was -4.69. The plate-normalised HSF1 focus index in test [10] is 0.833 (inactive). Besides, the viability (in general, a read-out of living cells in per cent, often relative to untreated cells) was 112% (inactive) in test [11] (at 0.000305 µM, OCI-C5x cells, with rucaparib 10 µM, 100% = cells with rucaparib alone); 136% (inactive) in test [11] (at 0.000305 µM, OCI-C5x cells, without rucaparib); 105% (inactive) in test [11] (at 0.000305 µM, OCI-P5x cells, with rucaparib 20 µM, 100% = cells with rucaparib alone); 114% (inactive) in test [11] (at 0.000305 µM, OCI-P5x cells, without rucaparib); 116% (inactive) in test [11] (at 0.00122 µM, OCI-C5x cells, with rucaparib 10 µM, 100% = cells with rucaparib alone); 139% (inactive) in test [11] (at 0.00122 µM, OCI-C5x cells, without rucaparib). The viability in test [11] (at 0.00122 µM, OCI-P5x cells, with rucaparib 20 µM, 100% = cells with rucaparib alone) is 102% (inactive); in [11] (at 0.00122 µM, OCI-P5x cells, without rucaparib), 116% (inactive); in test [11] (at 0.00488 µM, OCI-C5x cells, with rucaparib 10 µM, 100% = cells with rucaparib alone), 104% (inactive); in test [11] (at 0.00488 µM, OCI-C5x cells, without rucaparib) it was 135% (inactive); in [11] (at 0.00488 µM, OCI-P5x cells, with rucaparib 20 µM, 100% = cells with rucaparib alone) it was 87.9% (active); in test [11] (at 0.00488 µM, OCI-P5x cells, without rucaparib) it was 107% (inactive). For the same molecule, the viability in [11] (at 0.0195 µM, OCI-C5x cells, with rucaparib 10 µM, 100% = cells with rucaparib alone) was 101% (inactive); in [11] (at 0.0195 µM, OCI-C5x cells, without rucaparib), 139% (inactive); in [11] (at 0.0195 µM, OCI-P5x cells, with rucaparib 20 µM, 100% = cells with rucaparib alone), 89.2% (active); in test [11] (at 0.0195 µM, OCI-P5x cells, without rucaparib), 110% (inactive); in test [11] (at 0.0781 µM, OCI-C5x cells, with rucaparib 10 µM, 100% = cells with rucaparib alone) it was 99.7% (active); in test [11] (at 0.0781 µM, OCI-C5x cells, without rucaparib) it was 145% (inactive). Further, the viability is 82.7% (active) in [11] (at 0.0781 µM, OCI-P5x cells, with rucaparib 20 µM, 100% = cells with rucaparib alone); 92.5% (active) in test [11] (at 0.0781 µM, OCI-P5x cells, without rucaparib); 46.8% (active) in test [11] (at 0.313 µM, OCI-C5x cells, with rucaparib 10 µM, 100% = cells with rucaparib alone); 41.1% (active) in test [11] (at 0.313 µM, OCI-C5x cells, without rucaparib); 49.2% (active) in test [11] (at 0.313 µM, OCI-P5x cells, with rucaparib 20 µM, 100% = cells with rucaparib alone); 66.8% (active) in test [11] (at 0.313 µM, OCI-P5x cells, without rucaparib). Further, the viability in test [11] (at 1.25 µM, OCI-C5x cells, with rucaparib 10 µM, 100% = cells with rucaparib alone) is 10.3% (active); in [11] (at 1.25 µM, OCI-C5x cells, without rucaparib), 11% (active); in test [11] (at 1.25 µM, OCI-P5x cells, with rucaparib 20 µM, 100% = cells with rucaparib alone), 31.4% (active); in test [11] (at 1.25 µM, OCI-P5x cells, without rucaparib), 39.9% (active); in test [11] (at 5 µM, OCI-C5x cells, with rucaparib 10 µM, 100% = cells with rucaparib alone), 5.04% (active); in [11] (at 5 µM, OCI-C5x cells, without rucaparib), 5.5% (active). Moreover, the viability in test [11] (at 5 µM, OCI-P5x cells, with rucaparib 20 µM, 100% = cells with rucaparib alone) is 2.82% (active); in test [11] (at 5 µM, OCI-P5x cells, without rucaparib), 3.14% (active).
Consider `O=C(Nc1cccc(Nc2ncc(Br)c(NCCc3cnc[nH]3)n2)c1)N1CCCC1`, for which the concentration at half-maximal activity (AC50) is 4.17 µM (active) in [1]; 16.6 µM (active) in test [2]; 16.6 µM (active) in test [3]; 16.6 µM (active) in [4]; 1.66 µM (active) in [5]; 14.8 µM (active) in test [6]. Moreover, the AC50 in [7] is 3.72 µM (active). For the same molecule, the molecule was classed as inactive in test [8]. The fold change was 0.952 (inactive) in [9] (setting [13]) and 0.914 in [9] (setting [14]). The cell count is 2420 in [9] (setting [15]) and 2540 in [9] (setting [16]). The z-score was -0.631 (inactive) in test [12] (MELAS cybrid survival, CellTiter-Glo 48 h, stronger effect = higher value) and 0.495 in test [12] (Rieske KO mouse fibroblast survival, CellTiter-Glo 72 h).
